Assay results from PubChem BioAssay AID777 (Sanford-Burnham Center for Chemical Genomics, 2007).
Hit rate of the full screen: of about 96,000 compounds, about 19,000 (20%) were called active. Only a sample is shown. Values without a mark were called inactive.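 The calls were made as follows: active = blocking of liver enzyme CYP2C9 beyond about 50% at 5 µM (limit read from the data); inactive = the rest.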

Each compound was assayed against Cytochrome P450 2C9 (Homo sapiens) (UniProt P11712) (assay: blockers of cytochrome P450 2C9 activity – biochemical, luminescence, ADME assay, primary screen (AID 777)). Settings: CYP2C9 Supersomes, luciferin-H conversion, at 5 µM, hits give high values.
Cytochrome P450 2C9 (Homo sapiens), sequence (P11712 whole entry, looked up): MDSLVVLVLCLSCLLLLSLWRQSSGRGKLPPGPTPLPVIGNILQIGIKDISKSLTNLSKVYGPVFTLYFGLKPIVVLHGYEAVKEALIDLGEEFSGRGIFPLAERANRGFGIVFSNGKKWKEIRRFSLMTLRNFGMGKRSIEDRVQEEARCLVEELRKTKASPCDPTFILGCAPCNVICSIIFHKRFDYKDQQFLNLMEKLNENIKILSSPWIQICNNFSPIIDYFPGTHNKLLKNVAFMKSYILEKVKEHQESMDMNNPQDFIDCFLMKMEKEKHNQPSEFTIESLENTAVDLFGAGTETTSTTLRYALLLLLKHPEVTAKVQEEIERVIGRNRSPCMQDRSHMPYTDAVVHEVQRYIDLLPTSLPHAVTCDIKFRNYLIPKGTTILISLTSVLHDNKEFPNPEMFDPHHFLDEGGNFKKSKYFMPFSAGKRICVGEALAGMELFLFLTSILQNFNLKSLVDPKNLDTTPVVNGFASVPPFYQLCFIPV
In the case of `CN1C2C=C(N(C(=O)c3ccc(Cl)cc3)c3ccccc3)CC1CC2` (stereo not given), the inhibition is reported as 6.8%. Compound `Cn1c(O)c(C=NCCCC(=O)O)c(=O)n(C)c1=O` has an inhibition of -3.8%. `Nc1ccc(C(=O)N/N=C2/CN3CCC2CC3)cc1` was tested, and the inhibition was 8%. With `CCN(CC)P(=O)(Oc1cccc(C)c1)N(CC)CC` the inhibition was 46.2%. With `N[C@@H](Cc1c[nH]c2ccccc12)c1nnc(SCc2c(F)cccc2Cl)o1` the inhibition was 70.3% (active). For `O=C1/C(=C\c2ccc3c(c2)OCO3)N2CCC1CC2`, the inhibition was 22.5%. Work on `COC(=O)C(c1ccccc1)N1CCCCCC1` (stereo not given) yielded an inhibition of 5.8%. In the case of `CCOC(=O)c1c(C)c(C(=O)N2CCC3(CC2)OCCO3)c(C)n1CC`, the inhibition is reported as 31.2%. For `C=CCN1C(=O)C2(C(C(=O)OCC)=C(N)Oc3c2c(=O)oc2ccccc32)c2ccccc21` (stereo not given), the inhibition was 88.5% (active). Compound `O=C(CSC1c2ccccc2-c2ccccc21)N/N=C/c1ccccc1` has an inhibition of 21.3%. With `CC(=NCC1CCCO1)c1c(O)n(-c2ccccc2)c(=O)[nH]c1=O` (stereo not given) the inhibition was 27.9%. Work on `COc1ccccc1CN1CCN(C(=O)Cc2ccccc2)CC1` yielded an inhibition of 31.5%. In the case of `CCC(=NCCc1ccccc1)c1c(O)n(C2CCCCC2)c(=O)[nH]c1=O`, the inhibition is reported as 68.4% (active). For `Cc1ccc2c(c1)C1CN(C)CCC1N2C(=O)Cn1nnc(-c2ccccc2F)n1` (stereo not given), the inhibition was 4.5%. In the case of `CCOC(=O)c1c(N)n(Cc2ccccc2)c2nc3ccccc3nc12`, the inhibition is reported as 12%. Work on `CCOC(=O)CC1=C(C(=O)OCC)C2(C(=O)N1)C(C(=O)OC)=C(N)Oc1ccccc12` (stereo not given) yielded an inhibition of 20.6%. In the case of `CNP1(NC)=Nc2nn(-c3ccccc3)c(N)c2C(c2ccccc2)=N1`, the inhibition is reported as -4%. With `CCC(=NCc1ccco1)c1c(O)n(Cc2ccccc2)c(=O)[nH]c1=O` the inhibition was 35.4%. In the case of `CCC(=O)CC(c1ccc([N+](=O)[O-])cc1)c1c(O)c2ccccc2oc1=O` (stereo not given), the inhibition is reported as 75.8% (active). With `CCOC(=O)c1c(N)n(CCN2CCOCC2)c2nc3ccccc3nc12` the inhibition was 25.6%. In the case of `O=C(COc1ccc2ccccc2c1)N1CCN(Cc2ccncc2)CC1`, the inhibition is reported as 90.5% (active). `Cc1cccc(N2C(=O)NC(=O)/C(=C\c3cnn(-c4ccccc4)c3)C2=O)c1` was tested, and the inhibition was -9.5%. In the case of `Cc1ccc(Cn2nnnc2CN2CCC(n3nnc4ccccc43)CC2)cc1`, the inhibition is reported as 93.4% (active). `CCN1c2nc3c(C)cccn3c(=O)c2CC2(C(=O)N(C)C(=O)N(C)C2=O)C1C` (stereo not given) showed an inhibition of -8.4%. With `CCOP(=S)(OCC)SCOC(=O)NCC(=O)OC` the inhibition was 71.1% (active). For `CCNc1nc2[nH]c(=O)c3c(c2s1)OC(N)=C(C#N)C3c1cccs1` (stereo not given), the inhibition was -5.9%. With `CCOC(=O)C(O)(c1ccc(NC(=O)c2ccco2)c(OC)c1)C(F)(F)F` (stereo not given) the inhibition was 71.4% (active). With `Cc1ccc(P(=S)(c2ccc(C)o2)N2CCOCC2)o1` the inhibition was 11%. `C=Cn1ccnc1P(=S)(c1cc(N(CC)CC)ns1)c1nccn1C=C` gave an inhibition of 12.6%. `CNC(=O)N(C)c1nnc(C(C)(C)C)s1` gave an inhibition of -22.2%. For `CN1CCN(Cc2ccccc2C(F)(F)F)CC1`, the inhibition was 0.4%. For `CCCCn1c(O)c(C(CC)=NCc2ccco2)c(=O)[nH]c1=O`, the inhibition was 56.4% (active). `O=C1NC(=O)C(C/C=C/c2ccccc2)C(=O)N1` gave an inhibition of -3%. In the case of `CCCCCn1c(=O)c(C(=O)NCc2ccccn2)c(O)c2ccccc21`, the inhibition is reported as 78.1% (active). `CN(C)C(=O)NC(O)C(Cl)(Cl)Cl` (stereo not given) was tested, and the inhibition was 74.8% (active). `CCc1nc2ccccc2c(=O)n1-c1cccc(OC)c1` gave an inhibition of -4%. In the case of `c1ccc2sc(C3CCCNC3)nc2c1` (stereo not given), the inhibition is reported as -23%. In the case of `CC(=C1C(=O)c2ccccc2C1=O)N1CCN(CCN=Cc2c(O)n(C)c(=O)n(C)c2=O)CC1`, the inhibition is reported as 43.2%. `CCC(=NCCCO)c1c(O)n(-c2ccc(OC)cc2)c(=O)[nH]c1=O` was tested, and the inhibition was -2.8%. With `CCOC(=O)C1SC2(C(F)(F)C(F)F)CC1(O)c1c(c(OC)c3occc3c1OC)O2` (stereo not given) the inhibition was 87% (active). `CCCC(C)n1[nH]c(=O)c2c1NC(=O)CSC2c1ccc(OC)c(OC)c1` (stereo not given) was tested, and the inhibition was 1.7%. For `CCCCCn1c(=O)c(C(=O)Nc2c(C)n(C)n(-c3ccccc3)c2=O)c(O)c2ccccc21`, the inhibition was 25.9%. With `CC(=O)c1ccc(OC(NC(=O)Cc2ccccc2)C(Cl)(Cl)Cl)cc1` (stereo not given) the inhibition was 86.4% (active). `CCOc1ccc(C2SCC(=O)Nc3c2c(C)nn3C2CCOC(C)(C)C2)cc1` (stereo not given) showed an inhibition of 7.4%. With `CC(=O)Nc1ccccc1C(=O)OCC(=O)c1cccc2ccccc12` the inhibition was 80.7% (active). Work on `CSC1=NP(=S)(SC)N(C)c2nc3n(c21)CCC3` (stereo not given) yielded an inhibition of 9.2%. `O=c1c2ccccc2nc(-c2ccco2)n1-c1ccc(Br)cn1` gave an inhibition of -4.8%. `C/C(CCc1c[nH]c2ccccc12)=N\O` was tested, and the inhibition was -21.6%. `O=C(C1CC(=O)N(C2CCCC2)C1)N1CCC2(CC1)OCCO2` (stereo not given) was tested, and the inhibition was 9.5%. Compound `COc1ccccc1-n1c(O)c(C=NC2CC2)c(=O)[nH]c1=O` has an inhibition of -3.5%. `N#Cc1ccc(Cn2cc(C(=O)c3ccco3)c3ccccc32)cc1` was tested, and the inhibition was 77.3% (active). In the case of `CC1=C(C(=O)Nc2ccccc2)SCCO1`, the inhibition is reported as -1.2%. `Cc1ccc(C)c(NC2=NCCCS2)c1` was tested, and the inhibition was -2.6%. For `NC(=O)Nc1cccc(C(F)(F)F)c1`, the inhibition was -12.3%. For `CC(=O)N1CN2CN(C(C)=O)CC(C(=O)c3ccc(Br)cc3)(C2)C1`, the inhibition was -14.6%. For `CCOC(=O)c1c(-c2ccccc2)oc2ccc(OC(=O)N(C)C)cc12`, the inhibition was 55% (active). `CC(=NCc1ccc2c(c1)OCO2)c1c(O)[nH]c(=O)[nH]c1=O` showed an inhibition of -11.9%. `CCCCCCN=C(CC)c1c(O)n(CCCC)c(=O)[nH]c1=O` was tested, and the inhibition was 93.6% (active). Compound `CCc1cccc2c(C#N)cn(CC(=O)N3CCOCC3)c12` has an inhibition of 37.3%. `O=C(c1cc(-c2ccncc2)nc2ccccc12)N1CCC2(CC1)OCCO2` was tested, and the inhibition was 41.9%. For `CC(C)c1ccc(O)c(CN2CCN(c3ccccc3)CC2)c1`, the inhibition was 19.1%. `CCOC(=O)C(O)(c1ccc(N)c(OC)c1)C(F)(F)F` (stereo not given) showed an inhibition of 25.7%. With `O=C(c1cc2nc(-c3ccccc3)cc(-c3ccccc3)n2n1)N1CCC2(CC1)OCCO2` the inhibition was 94.6% (active). With `CC(=O)N(C1=NCCCS1)c1ccccc1F` the inhibition was 18.1%. `CC(=NC1CCN(Cc2ccccc2)CC1)c1c(O)n(C)c(=O)n(C)c1=O` showed an inhibition of 17.4%. With `Cc1nc2nc(C)c(CCC(=O)N3CCC4(CC3)OCCO4)c(C)n2n1` the inhibition was 3.8%. With `COc1ccc(C(=O)C2CN(C)CC2C(=O)c2ccc(OC)cc2)cc1` (stereo not given) the inhibition was 12.4%. For `c1ccc(C2NCc3ccccc3-n3cccc32)cc1` (stereo not given), the inhibition was 19.1%. With `CCOC(=O)C1CN(C)CCC1=O` (stereo not given) the inhibition was 1.1%. `CN1CCC(N(C)Cc2cccnc2)CC1` gave an inhibition of -6.3%. `CCN1CCN(C(=O)Cc2coc3cc(C)cc(C)c23)CC1` was tested, and the inhibition was -3.2%. `CC(C)(C)c1ccc(CN2C(=O)CN=C(c3ccccc3)c3ccccc32)cc1` gave an inhibition of 18.9%. With `Cc1cc(N2C(=O)C3CCCN3C2c2ccc(Cl)c(Cl)c2)no1` (stereo not given) the inhibition was 41.4%. Compound `CC(=O)NC(=O)NC(C)Cc1ccccc1` (stereo not given) has an inhibition of -12.4%. In the case of `Cc1ccc(N(C)C(=O)Oc2cccc3ccc(C)nc23)cc1`, the inhibition is reported as 36.4%. For `OC(CNC1CCCCC1)c1ccccc1` (stereo not given), the inhibition was 28.7%. With `COC(=O)N(c1ccc(OC)cc1)P1(=S)OCCC(C)O1` (stereo not given) the inhibition was 12.9%. `CCOC(=O)C1=C(C)OC(N)=C(C(=O)OC)C12C(=O)Nc1ccc(Br)cc12` (stereo not given) was tested, and the inhibition was 22%. In the case of `COc1ccc(CCn2c(O)c(C=NC3CC3)c(=O)[nH]c2=O)cc1OC`, the inhibition is reported as 16.5%. `COc1ccc(C2NCc3ccc4c(c3-n3cccc32)OCO4)cc1OC` (stereo not given) was tested, and the inhibition was 10.3%. In the case of `O=C(CCN1CCCCC1)NCC(=O)Nc1ccc(Br)cc1C(=O)c1ccccc1`, the inhibition is reported as -14.9%. With `c1cncc(CNC2=NCCC2)c1` the inhibition was -10.2%. In the case of `COc1ccc(CCn2c(O)c(C=NCCCn3ccnc3)c(=O)[nH]c2=O)cc1OC`, the inhibition is reported as 61.3% (active). Work on `Cc1nc2ccccn2c1P(=S)(N1CCCCC1)N1CCCCC1` yielded an inhibition of 11.7%. `CC1(C)C(c2ccccc2)=NC(c2cccnc2)=[N+]1[O-]` gave an inhibition of 38.2%. With `CC(=O)c1c(O)n(C2CCCCCC2)c(=O)[nH]c1=O` the inhibition was 82.9% (active). Compound `COc1ccc(-c2nc(CS(=O)CC(=O)N3CCC4(CC3)OCCO4)c(C)o2)cc1` (stereo not given) has an inhibition of 14.5%. Work on `CC12CN3CC(C)(CN(C1)C3c1cccs1)C2` (stereo not given) yielded an inhibition of -10.5%. In the case of `CCC/C(=N\O)c1c[nH]c2ccccc12`, the inhibition is reported as 10.1%. In the case of `CC[N+](CC)(CC)CCCCCCCCCC[N+](CC)(CC)CC`, the inhibition is reported as -4.4%. `CCOc1ccc(CN(CCCl)CCCl)cc1C(=O)OC` was tested, and the inhibition was 97.3% (active). With `CC(C)c1ccc(OCC(=O)N2CCN(C)CC2)c(Br)c1` the inhibition was -1.3%. Compound `COc1ccccc1N1CCN(C(CNC(=O)Oc2ccccc2)c2cccnc2)CC1` (stereo not given) has an inhibition of 44.1%. For `COc1cc(Cn2c(N)c(C(=O)NCc3ccco3)c3nc4ccccc4nc32)cc(OC)c1OC`, the inhibition was 100% (active). `Cn1c(O)c(C=Nc2ccc3c(c2)CCC3)c(=O)n(C)c1=O` showed an inhibition of 11.5%. `COc1ccc(S(=O)(=O)NCc2ccc(C(=O)N3CCC4(CC3)OCCO4)cc2)cc1` gave an inhibition of 4.3%. In the case of `COc1ccc(CN2CCN(c3ccccc3F)CC2)c(OC)c1`, the inhibition is reported as 60.9% (active). For `COC(=O)CN1C(=O)C2(C(C(=O)OC)=C(N)Oc3ccccc32)C2=C1CC(C)(C)CC2=O` (stereo not given), the inhibition was 38.6%. Work on `CN1CCN(C(=O)COc2ccc(C(C)(C)C)cc2Br)CC1` yielded an inhibition of -18%. `O=C(CN1CCCCC1)Nc1ccc(Br)cc1C(=O)c1ccccc1Cl` showed an inhibition of 8.7%. Work on `CN1CCN(Cc2ccc(OC(F)(F)F)cc2)CC1` yielded an inhibition of 3.1%. With `Fc1ccc(N2CCN(Cc3ccc4c(c3)OCO4)CC2)cc1` the inhibition was 14.2%. `Cn1c(C(=O)N2CCC(C(=O)N3CCC4(CC3)OCCO4)CC2)cc2sccc21` showed an inhibition of -32.3%. For `COC(=O)C(O)(c1ccc(NC(=O)c2ccco2)c(OC)c1)C(F)(F)F` (stereo not given), the inhibition was 75.9% (active). Work on `Cc1cc(C)cc(NC(=S)NC2CC3CCCC(C2)N3Cc2cccs2)c1` (stereo not given) yielded an inhibition of 8.1%. Compound `O=C(O)C1CSC(c2cccnc2)N1` (stereo not given) has an inhibition of -16.9%. Work on `O=c1c2ccccc2nc(-c2ccc(Cl)cc2Cl)n1-c1ccncc1` yielded an inhibition of 17.2%. In the case of `C[N+]12CN3CN(CN(C3)C1)C2`, the inhibition is reported as 0.8%. `CCN(CC)C(=O)c1ccc(NC(=O)c2cc(-n3cnnc3)ccc2Cl)cc1` was tested, and the inhibition was 32.9%. `Cc1cc(OCc2cc(C(=O)O)oc2C)c2c3c(c(=O)oc2c1)CCCC3` was tested, and the inhibition was 22.2%. `COc1ccccc1N=C1SCCCN1C` showed an inhibition of -3.6%. `Cc1cccc(-n2c(C)nc3cc(C(=O)N4CCC5(CC4)OCCO5)ccc32)c1` showed an inhibition of 13.7%. Compound `O=C(c1cc(S(=O)(=O)N2CCOCC2)ccc1F)N1CCC2(CC1)OCCO2` has an inhibition of -0.4%. For `CCN(CC)CCOC(=O)c1cc2cc(COC)ccc2o1`, the inhibition was -1.3%. With `Fc1cccc(F)c1CN1CCN(Cc2c(F)cccc2F)CC1` the inhibition was 7.2%.
